Bioassay records: PubChem, National Center for Advancing Translational Sciences (NCATS)
KinaseGlo FLuc – Counterscreen for Luciferase (Kinase-Glo TM) Inhibition | Luciferin 4-monooxygenase (Photuris pensylvanica), Q27757 | Kinase-Glo luciferase, ATP luminescence, 8 min | Potency, µM (doses to about 38.3 µM), without a hit: at the top dose activity change, negative = inhibition, usual class: inhibitors | 0.28% of 200,000 active; note: % is set by controls: 0 for no effect and ±100 for the full control effect; nearly all actives have a fitted effect of over 60% in size
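Luminescence was the read-out, taken after 8-minute incubation at ambient temperature. Luciferase turned over luciferin with 10 uM ATP in imidazole pH 7.2 buffer containing KCl, MgCl2, Tween 20 and BSA.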
FLuc counter – qHTS profiling assay for firefly luciferase inhibitor/activator using purifed enzyme and Km concentrations of substrates (counterscreen for miR-21 project); Luciferin 4-monooxygenase (Photinus pyralis), P08659; purified FLuc, Km substrates, luminescence inhibition; Potency, µM (doses to about 57.5 µM), inactives show at the highest dose activity change, negative = inhibition, actives largely listed as inhibitors; 6.9% of 360,000 active;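 note: plate controls were vehicle for no effect and reference inhibitor for full effect; nearly all actives have a fitted effect of over 55% in size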
Target sequence (P08659 whole entry, looked up): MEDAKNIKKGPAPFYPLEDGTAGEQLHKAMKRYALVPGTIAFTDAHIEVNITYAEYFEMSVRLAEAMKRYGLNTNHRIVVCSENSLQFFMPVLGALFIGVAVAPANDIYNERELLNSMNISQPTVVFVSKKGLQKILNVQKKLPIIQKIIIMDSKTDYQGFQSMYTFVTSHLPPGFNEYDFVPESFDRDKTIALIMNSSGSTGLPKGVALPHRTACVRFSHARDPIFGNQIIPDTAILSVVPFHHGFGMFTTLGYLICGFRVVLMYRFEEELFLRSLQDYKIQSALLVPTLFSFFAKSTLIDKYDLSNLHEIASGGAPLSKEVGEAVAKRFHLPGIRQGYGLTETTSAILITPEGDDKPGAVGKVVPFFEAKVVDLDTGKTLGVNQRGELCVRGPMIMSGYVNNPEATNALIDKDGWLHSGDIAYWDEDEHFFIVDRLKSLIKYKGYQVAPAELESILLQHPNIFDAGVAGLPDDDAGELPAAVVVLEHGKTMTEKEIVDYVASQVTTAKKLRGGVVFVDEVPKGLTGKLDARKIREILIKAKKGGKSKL
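Purified P. pyralis luciferase, 10 nM final, with Km-level 10 uM D-luciferin and 10 uM ATP in 50 mM Tris acetate pH 7.5, 10 mM Mg acetate, 0.01% Tween-20, 0.05% BSA; 6-point qHTS titration about 60 µM downward; luminescence read.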
NPC1 promoter act – qHTS Assay for NPC1 Promoter Activators; 2.4% of 320,000 active; Huh7 NPC1 promoter luciferase reporter, 24 h; Potency, µM (series often up to 9.22 µM), inactives show top-dose activation, actives largely listed as activators; note: % of control where 0% means no effect; nearly all actives have a fitted effect of over 60% in size
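NPC1 promoter–luciferase Huh7 cells; 24 h compound; luminescence.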
Rab9 prom act – qHTS Assay for Rab9 Promoter Activators; Huh7 Rab9 promoter-luciferase reporter, luminescence, 24 h; Potency, µM (top dose mostly 9.22 µM), for the others: top-dose activation, negative = inhibition, actives largely listed as activators; 2.8% of 320,000 active; AID 485297, 2010; note: % of control where 0% means no effect; nearly all actives have a fitted effect of over 60% in size
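Huh7 reporter line, Rab9 promoter upstream of luciferase. Compound exposure 24 h at 37 °C in reduced-serum medium with 10% FBS. Read-out: luminescence.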
SMN2 splice enh – qHTS Assay for Enhancers of SMN2 Splice Variant Expression. HEK293 SMN2-luciferase splicing reporter, luminescence, 30-36 h. Potency, µM (doses to about 46.1 µM), for the others: top-dose activity change, positive = activation, most hits filed as activators. 2.8% of 210,000 active; note: % of control where 0% means no effect; nearly all actives have a fitted effect of over 55% in size
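HEK293 cells carry an SMN2 minigene-luciferase reporter in which exon 7 inclusion puts luciferase in frame. Cells were seeded at 2000 cells/well, attached for 10-12 hours, then exposed to compounds for 30-36 hours at 37C before ONE-Glo luminescence.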
ELG1 genotox – qHTS screen for small molecules that induce genotoxicity in human embryonic kidney (HEK293T) cells expressing luciferase-tagged ELG1; 1.3% of 330,000 active; Potency, µM (highest dose often 46 µM), for the others: top-dose activity change, positive = activation, most hits filed as activators; HEK293T ELG1-luciferase reporter, luminescence, 16 h; note: % of control where 0% means no effect; nearly all actives have a fitted effect of over 60% in size
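Genotoxicity was scored as increased ELG1-luciferase reporter signal, measured by ONE-Glo luminescence (30 min, room temperature). Compound or vehicle exposure of the HEK293T reporter cells lasted 16 hr at 37°C.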
* marks the source's active call; other numbers are inactive results; ? = inconclusive; nt = no result shown; [ ] = another dose, or the depositor's remark. An excerpt weighted towards active compounds, which were near 7.5% of everything screened. Calls come from the whole dose curve; as a rule, active = well fitted curve in the direction sought with a large enough effect; inconclusive = small, poorly fitted or top-dose-only effect, or another doubt; inactive = no such curve, though single readings can be large; an effect the other way counts as inactive or inconclusive. Potency is the fitted concentration of half-maximal effect.

SMILES | KinaseGlo FLuc | FLuc counter | NPC1 promoter act | Rab9 prom act | SMN2 splice enh | ELG1 genotox
COc1ccccc1OCc1nnc(SCC(=O)Nc2ccc(N3CCOCC3)cc2)n1C | nt | 12µM* | 4% | 16% | nt | 1%
COC(OC)c1ccnc(-c2ccc(OC(C)=O)cc2)n1 | -3% | ? | 0% | 5% | ? | 13%
CN1CCN(c2ccc(S(=O)(=O)N3CCOCC3)cc2NC(=O)CSCc2ccccc2)CC1 | nt | nt | nt | nt | nt | -2%
CC(=O)NNc1ncnc2c1cnn2-c1ccc(C)cc1 | 10% | ? | -3% | 5% | nt | ?
O=C(NC1CC(=O)N(c2ccc(F)cc2)C1)c1ccco1 (stereo unspecified) | nt | -3% | nt | nt | nt | nt
O=C(COC(=O)c1cc(S(=O)(=O)N2CCCCC2)ccc1N1CCOCC1)NCCc1ccc(F)cc1 | -3% | -2% | -11% | 0% | -17% | -5%
COc1cccc(/C=C2/Oc3ccccc3N(CC(=O)NCC3CCCO3)C2=O)c1 (stereo unspecified) | nt | 9.5µM* | 0% | 3% | nt | -6%
Cc1ccc2sc(-c3ccc(NC(=O)CCN4C(=O)c5ccccc5C4=O)cc3)nc2c1 | -1% | 11µM* | 0.5µM* | 0.28µM* | 0.4µM* | 4.6µM*
CC(=NC1CC1)C1=C(O)c2ccccc2C1=O | -9% | 17µM* | 24% | ? | 17% | ?
Cc1cc(C(F)(F)F)c(C#N)c(SCC(=O)Nc2nc3ccccc3s2)n1 | 2% | 1.2µM* | 1.3µM* | 0.4µM* | -88% | 0.23µM*
Cc1c(/C=N/NC(=O)c2ccc(O)cc2)c2ccccn2c1C(=O)c1ccc(F)cc1 | -3% | ? | 5% | 6% | -35% | -8%
O=C(CSc1nnc2ccccn12)N1CCc2ccccc21 | 0% | 13µM* | 2.8µM* | 3.2µM* | 13µM* | ?
COCCNC(=O)CSc1nnc(NC(=O)Nc2ccc(C)cc2)s1 | nt | 12µM* | nt | nt | nt | nt
Cc1ccc(-c2csc(NC(=O)c3ccc(C)o3)n2)cc1 | -4% | ? | -1% | -2% | -4% | 0%
CC(C)c1ccc(-c2nnn(CC(=O)N3CCCCC3)n2)cc1 | nt | ? | 16% | 17% | nt | 4%
N#CCSc1ncccc1-c1nc2ccccc2[nH]1 | 1% | -16% | 3% | 15% | -14% | 0%
CCn1c(-c2ccccn2)nc2cc(S(=O)(=O)N(C)C)ccc21 | nt | 21µM* | 18% | 27% | nt | 8%
O=C(Oc1ccc(Br)cc1C(=S)N1CCOCC1)c1ccc([N+](=O)[O-])cc1[N+](=O)[O-] | nt | -8% | 1% | 3% | nt | 7%
CCOC(=O)c1cc(NC(=O)c2ccccc2)c(=O)n2c1oc1ccc(Cl)cc12 | nt | 2% | nt | nt | 4% | nt
C=CCn1c(-c2ccc(OC)cc2)nc2ccccc21 | -24% | 13µM* | 16% | 30% | ? | 0%
O=C(Nc1ccc2oc(-c3ccncc3)nc2c1)c1ccc2c(c1)OCO2 | nt | ? | -2% | -7% | nt | 2%
CCCC(=O)N(c1ccc(OCC)cc1)S(=O)(=O)c1ccc2c3c(cccc13)C(=O)N2C | nt | 5% | -4% | -1% | nt | -4%
CCCCc1ccc(Nc2ncnc3nc[nH]c23)cc1 | -4% | 11µM* | ? | ? | 5% | 8.2µM*
Cc1ccc(OCc2cc(C(=O)N(C)Cc3cnn(-c4ccccc4C)c3)no2)cn1 | nt | ? | 0% | 0% | nt | -1%
O=C(COc1ccccc1Cl)Nc1ccccc1OCc1cc(=O)n2ccccc2n1 | nt | 19µM* | nt | nt | nt | nt
Cc1ccc(-c2nc(N/N=C/c3cccc([N+](=O)[O-])c3)c3ccccc3n2)cc1 | -5% | 0.54µM* | ? | -3% | 5% | 0%
CC(=O)c1ccc(N2CCN(C(=O)CCC(=O)Nc3ccc4nc(N5CCCCC5)cc(C)c4c3)CC2)cc1 | nt | ? | nt | nt | 0% | nt
